This passage reports growth results from PubChem BioAssay (NCI).

Assay in all cases: NCI-60 one-dose screen, 48 h (100 = growth as untreated, 0 = no growth, -100 = all killed)
Settings in all cases: 10 µM unless noted

Test [1] has as its system NCI-H23 lung.
The test system of test [2] is NCI-H226 lung.
The subject of test [3] is NCI-H322M lung.
Test [4] deals with HOP-62 NSCLC.
In test [5] the test system is NCI-H460 lung.
Test [6] has as its system NCI-H522 lung.
The test system of test [7] is A549/ATCC NSCLC.
For test [8], the system named is 786-0 renal.
Test [9] concerns DU-145 prostate.
Test [10] relates to MALME-3M melanoma.
For test [11], the system named is MDA-MB-231 breast.
Test [12] relates to RXF 393 renal.
In test [13] the test system is SF-268 CNS.
In test [14] the test system is SF-295 CNS.
The subject of test [15] is SF-539 CNS.
Test [16] has as its system UACC-257 melanoma.
Test [17] concerns M14 melanoma.
For test [18], the system named is HCT-15 colon.
The test system of test [19] is K-562 leukemia.

Compounds without any hit were thinned out: in the full panel of roughly 83,000, 20% have a hit.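 Method: cells in 96-well plates; compound added at one concentration; 48 h incubation; percent growth measured; values under 10 scored active.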 Unmarked numbers belong to inactive results. Active and inactive are the calls of the source.

`ClC1C2CC(c3ccccc32)C1Cl` (stereo not drawn): the growth in [1] was 106%; in test [2] it was 109%; in test [3], 123%; in test [4], 129%; in test [5], 110%; in [6] it was 100%. Further, the growth in test [7] is 110%; in test [8], 103%; in test [9], 118%; in test [10] it was 126%; in [11] it was 107%; in test [12], 110%. Besides, the growth in test [13] is 110%; in test [14], 123%; in test [15], 95.8%; in test [16] it was 112%; in test [17], 103%; in test [18], 109%.

As to `C/C(=N/N=C(N)N)c1ccc(Cl)cc1`, the growth in [1] is 95.1%; in test [2], 96%; in test [3], 90.2%; in test [4] it was 98.8%; in test [5] it was 102%; in [6], 89%. Also, the growth is 106% in test [7]; 89.6% in test [8]; 106% in [9]; 67.8% in [19]; 143% in test [10]; 84% in test [11]. Further, the growth was 90.5% in test [12]; 101% in [13]; 100% in [15]; 77.1% in test [16]; 86.9% in test [17]; 102% in test [18].

Turning to `O=C(C(=O)N1CCCCC1)c1ccc(OC2OC(CO)C(O)C(O)C2O)cc1` (stereo not drawn), the growth in [1] was 101%; in test [2], 102%; in test [3], 116%; in test [4], 104%; in test [5], 114%; in test [6], 85.3%. In addition, the growth was 101% in test [7]; 106% in test [8]; 115% in test [9]; 101% in test [10]; 110% in test [11]; 104% in [12]. Further, the growth in test [13] is 105%; in test [14], 125%; in test [15], 100%; in test [16], 106%; in test [17], 99.1%; in [18], 108%.

Consider `COc1cc(OC)c2cc(C(=O)O)c(=O)oc2c1`, for which the growth in test [1] is 96.8%; in [2], 96.8%; in [3] it was 79.8%; in test [4] it was 103%; in [5], 95.3%; in test [6], 97.3%. Besides, the growth in test [7] was 123%; in test [8], 83.9%; in [9], 129%; in test [19] it was 95.1%; in test [10], 113%; in test [11], 94.3%. The growth in test [12] was 105%; in test [13], 110%; in test [15] it was 102%; in [16], 76%; in test [17], 103%; in [18], 106%.

Take `COc1cc(C2NC(c3ccc(Cl)cc3)C(C)C(=NC(=O)c3cnccn3)C2C)cc(OC)c1OC` (stereo not drawn): the growth in [1] was 90.7%; in [2], 102%; in test [3] it was 113%; in test [4] it was 117%; in test [5], 103%; in test [6], 85.4%. Further, the growth was 98.8% in test [7]; 91.6% in test [8]; 115% in test [9]; 79.8% in [10]; 104% in [11]; 93.8% in [12]. Moreover, the growth in test [13] was 97.2%; in test [14] it was 106%; in [15] it was 89.8%; in [16], 120%; in [17] it was 96.9%; in test [18] it was 81%.

On to `NC(N)=NN=c1c(=O)c2ccccc2c1=O`, for which the growth was 58% in test [1]; 94.6% in test [2]; 102% in test [3]; 32.3% in test [4]; 0.312% (active) in test [5]; 80.8% in test [6]. For the same compound, the growth in [7] is 95.1%; in [8] it was 108%; in [9], -97.4% (active); in test [10], -96.4% (active); in test [11] it was 90.8%; in [13], 50.6%. For the same compound, the growth in test [14] is 66%; in [15] it was 112%; in test [16] it was 106%; in test [17], -90.8% (active); in test [18], 43.4%.

With `Cc1c(C(N)=O)sc2ncn(Cc3ccccc3)c(=O)c12`, the growth in test [1] was 101%; in [2], 96.8%; in test [3], 79%; in [4], 95.4%; in [5] it was 108%; in test [6] it was 103%. Further, the growth was 85.7% in test [7]; 96.1% in [8]; 113% in [9]; 97.1% in test [19]; 120% in [10]; 102% in test [11]. Further, the growth is 106% in [12]; 104% in test [13]; 94.6% in [15]; 163% in [16]; 105% in test [17]; 115% in test [18].

As to `CC(C)(C)c1ccc(S(=O)(=O)O)s1`, the growth is 115% in test [1]; 107% in test [2]; 111% in test [3]; 99% in test [4]; 106% in test [5]; 89.6% in test [6]. The growth in [7] was 99.2%; in [8], 95.6%; in test [9], 108%; in test [19] it was 77%; in test [11], 93.1%; in test [12], 105%. Moreover, the growth was 102% in test [13]; 99.3% in test [15]; 117% in test [16]; 107% in test [17]; 107% in [18].

Take `COc1ccc2c(c1)nc(N)c1c3cc(OC)c(OC)cc3cn21`: the growth in [1] is 56.1%; in [2], 78.2%; in test [3], 84.6%; in test [4], 76.9%; in [5], 20.5%; in [6], -8.03% (active). Also, the growth in test [7] was 43.8%; in test [8], 43.1%; in [10] it was 71.3%; in test [11], 83.8%; in test [12], 46.3%; in test [13], 55.1%. The growth is 31% in test [14], 78.6% in [15], 94.8% in [16] and 31.6% in test [17].
